# Tb PYK inh: qHTS of Trypanosoma Brucei Inhibitors. pyruvate kinase (Trypanosoma brucei), Q57TT1. TbPYK enzyme, Kinase-Glo Plus ATP luminescence, 45 min. Potency, µM (titrated, usually from 76.8 µM), actives largely listed as inhibitors. hit rate 0.12% among 410,000; further: nearly all actives have a fitted effect of over 50% in size
#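 Glycolytic pyruvate kinase of T. brucei was incubated with substrate, test compound and 130 uM ADP for 45 minutes at room temperature. Luminescent Kinase-Glo Plus signal was measured after 10 minutes.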
# Vaccinia mCherry: qHTS for Stage-Specific Inhibitors of Vaccinia Orthopoxvirus: mCherry Reporter Primary qHTS | Vaccinia virus mCherry reporter infection, fluorescence | Potency, µM (titrated, usually from 36.5 µM), hits mostly inhibitors | hit rate 0.63% among 310,000; calls by dose curve; tested in A549 cells; further: nearly all actives have a fitted effect of over 35% in size
# LmPK inhibitor: qHTS Assay for Inhibitors of Leishmania Mexicana Pyruvate Kinase (LmPK); purified LmPK, Kinase-Glo ATP luminescence, 1 h; Potency, µM (series often up to 57.5 µM), most hits filed as inhibitors; hit rate 0.37% among 290,000
# Target sequence (Q27686 whole entry, looked up): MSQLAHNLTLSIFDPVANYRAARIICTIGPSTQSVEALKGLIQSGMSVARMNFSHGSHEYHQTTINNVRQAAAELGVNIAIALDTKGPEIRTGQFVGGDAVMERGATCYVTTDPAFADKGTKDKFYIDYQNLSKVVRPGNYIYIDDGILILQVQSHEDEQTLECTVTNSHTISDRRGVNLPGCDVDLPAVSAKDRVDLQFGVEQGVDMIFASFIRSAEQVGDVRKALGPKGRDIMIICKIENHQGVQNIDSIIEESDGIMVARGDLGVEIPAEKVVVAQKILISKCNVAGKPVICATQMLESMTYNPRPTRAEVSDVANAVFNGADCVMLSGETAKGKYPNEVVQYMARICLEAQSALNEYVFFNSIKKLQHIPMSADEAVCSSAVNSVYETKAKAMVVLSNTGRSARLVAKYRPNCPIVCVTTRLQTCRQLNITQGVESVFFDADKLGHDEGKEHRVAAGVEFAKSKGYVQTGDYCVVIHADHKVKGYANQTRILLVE
#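 In 50 mM imidazole pH 7.2 with 7 mM MgCl2, LmPK (0.1 nM) turned over PEP (0.5 mM) and ADP (0.1 mM) for 1 h at room temperature. Luciferase read-out of ATP.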
# Vaccinia Venus: qHTS for Stage-Specific Inhibitors of Vaccinia Orthopoxvirus: Venus Reporter Primary qHTS | Vaccinia virus Venus reporter expression, fluorescence | Potency, µM (series often up to 36.5 µM), hits mostly inhibitors | hit rate 0.46% among 330,000 | AID 720580, 2013; calls by dose curve; tested in A549 cells; further: nearly all actives have a fitted effect of over 30% in size
# HCMV antiviral: qHTS Assay for inhibitors of the human cytomegalovirus (HCMV). HFF cells, HCMV-luciferase reporter, 72 h; stronger effect = lower value. activity change, negative = inhibition, % at 57.5 µM. hit rate 4.5% among 410,000. AID 1259415, 2018; in the data active means activity change below about -60%; inconclusive means no clear call, values can overlap the other calls; inactive means above about -39%
#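 HFF cells seeded 16 h at 37C, treated with compounds, infected with luciferase-reporter HCMV at MOI 1 PFU/cell; luciferase read at 72 h post infection, normalized to buffer-only and Salinomycin controls.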
# A number is an active result; . = inactive; ? = inconclusive; / = not tested or not shown; [ ] = dose if it differs, or a comment. Hits are enriched below; roughly 5% of the tested compounds scored in any of these assays. Unless noted, the call rests on the fitted dose curve; in most records, active means well fitted curve in the direction sought with a large enough effect; inconclusive means small, poorly fitted or top-dose-only effect, or another doubt; inactive means no such curve, though single readings can be large; an effect the other way counts as inactive or inconclusive.
SMILES,Tb PYK inh,Vaccinia mCherry,LmPK inhibitor,Vaccinia Venus,HCMV antiviral
O=C(Nc1cccc(-n2cnnn2)c1)c1ccc(Cl)cc1Cl,.,/,.,/,.
Cc1nc(-c2c(C(F)(F)F)noc2-c2ccc(O)cc2O)cs1,.,/,.,/,-90
Cc1ccnc(NC(=O)c2ccc(C(=O)c3ccccc3)cc2)c1,.,.,/,.,.
CCOc1ccc(NC(=O)N(Cc2cn(CC)c3ccccc23)C2CCCCCC2)cc1,.,?,/,.,-87
Cc1ccc(CN=C(N)Nc2nc(C)cc(C)n2)cc1,.,?,.,?,-80
CC(=O)/C(C#N)=C1\NC(=O)C(Cc2cc(Cl)ccc2Cl)S1 (stereo unspecified),.,/,.,/,-89
O=C(c1cccc(F)c1)N1CCN(c2cc(N3CCCCC3)c(F)cc2[N+](=O)[O-])CC1,.,/,.,/,-74
COC(=O)[C@H](Cc1ccccc1)N(Cc1ccc(C)cc1)S(C)(=O)=O,/,.,/,.,/
Cn1c(=O)c2cc(S(=O)(=O)Nc3cccc(F)c3)ccc2n(C)c1=O,.,.,.,.,.
O=C(c1ccc(Br)cc1)N(Cc1nc2ccccc2c(=O)[nH]1)C1CCCC1,.,.,.,.,-62
CCN(CCCNC(=O)c1cc2cc3ccc(OC)cc3nc2s1)c1ccccc1,.,.,/,?,-77
COC(=O)c1c(C)oc(C)c1S(=O)(=O)NCc1cccs1,.,/,.,/,-60.3
Cc1no[n+]([O-])c1COc1ccc(/C=N/n2nnnc2N)cc1,.,14µM,.,?,.
CN1C2CCC1/C(=C/c1cccn1C)C(=O)/C2=C\c1cccn1C,.,.,.,.,?
O=[N+]([O-])c1cnn(-c2nc(-c3cccs3)cc(C(F)(F)F)n2)c1,.,.,.,.,-99.0
O=C(O)c1ccccc1C(=O)Nc1ccccc1,.,/,.,/,.
CCN(CC)CCNc1ccc(CO)c2oc3ccccc3c(=O)c12,.,.,/,?,-89
Cc1cccc(Cn2c(C)c(C)c3cc(C(=O)NCc4ccc(C)o4)ccc32)c1,.[15.4 µM],.,/,.,.
Cc1ccc2[nH]c(C(=O)N/N=C/c3ccccc3O)c(C)c2c1,.,3.5µM,.,?,-100
COc1cccc(NC(=O)c2ccc(-c3nc(COc4ccccc4)c(C)o3)cc2)c1,.,.,/,.,-66
Cc1ccc(-c2nnc(N3CCC(C)CC3)c3ccccc23)cc1C,.,28µM,.,13µM,.
C=CCC[C@H](Cc1ccc(F)cc1)C(=O)OC[C@H](Cc1c[nH]c2ccccc12)NC(=O)[C@@H](CC=C)CC(=O)N[C@@H](CO)Cc1ccccc1,.,.,/,10µM,-86
CC(=NNC(=O)c1ccncc1)c1ccccc1O,.,1.1µM,/,?,-98
C/C(=N\NC(=O)c1cccc2ccccc12)c1cccnc1,.,.,.,.,.
NC(=S)Nc1ccccc1Br,.,.,.,.,.
SMILES,Tb PYK inh,Vaccinia mCherry,LmPK inhibitor,Vaccinia Venus,HCMV antiviral
O=C(NC1CCCC1)C(c1cccs1)N(C(=O)c1ccco1)c1ccc2c(c1)OCCO2 (stereo unspecified),.,/,.,.,-62
CCCCCCc1cc2cc(C(=O)Nc3ccc(OC)cc3)c(=O)oc2cc1O,.,.,.,.,-61
N/C(=N\OCC(=O)Nc1ccccc1)c1nonc1N,.,.,.,.,.
NS(=O)(=O)c1ccc(CNC(=O)/C=C/c2cccc(Cl)c2)cc1,.,.,.,.,.
OCC(Cc1ccccc1)Nc1c2ccccc2nc2ccccc12 (stereo unspecified),.,.,.,?,-63
O=C(N/N=C/c1ccccc1)c1ccc(OCc2ccccc2)cc1,.,.,.,?,.
COc1cccc(/C=N/NC(=O)C(=O)Nc2ccccc2OC(F)(F)C(F)F)c1O,.,10µM,.,?,-94
CC(C)(C)C(=O)Nc1cccc(-c2cn3cccnc3n2)c1,.,.,/,.,.
CC(C)CN(CCCNC(=O)c1cc(=O)[nH]c2ccc(S(=O)(=O)N3CCCC3)cc12)CC(C)C,.,.,/,.,-67.7
Nc1nc(CN2CCN(c3ccccc3F)CC2)nc(Nc2ccccc2)n1,.,/,.,/,.
Cc1cnc(NC(=O)C2CC(=O)N(c3ccc4c(c3)OCCO4)C2)s1 (stereo unspecified),.,.,/,.,.
CC(C)c1ccc(NC(=S)NC2CCCCCC2)cc1,.,.,.,.,.
c1ccc(N2CCN(c3ncnc4c3nc3n4CCCCC3)CC2)cc1,.,?,/,?,-76
CCOC(=O)c1ccc2ncc(C(=O)OCC)c(NCCN(C)C)c2c1,.,.,/,.,.
CS(=O)(=O)c1nc(-c2ccc(F)cc2)cc(C(F)(F)F)n1,.,?,.,?,-99
COc1ccc(NC(=O)c2oc3c(c2C)-c2nn(Cc4ccccc4Cl)cc2CC3)cc1OC,.,.,/,.,-64
CCCOc1ccc(C(=O)NNC(=S)NC(C)=O)cc1,?,/,.,/,-94
COc1cc2c(c(OC)c1OC)-c1ccc(SC)c(=O)cc1C(NC(=O)C(F)(F)F)CC2 (stereo unspecified),.,.,/,?,-81.5
NS(=O)(=O)c1ccc(N2N=C(c3ccccc3)CC2c2ccccc2Br)cc1 (stereo unspecified),.,?,/,.,.
O=C(Nc1cccc(C(F)(F)F)c1)Nc1ccc(N2CCCC2)c(S(=O)(=O)Nc2ccccc2Cl)c1,.,11µM,.,11µM,-100
C=CC(=O)Nc1ccc(CN2C(=O)N(c3c(Cl)c(OC)cc(OC)c3Cl)Cc3cnc(NCCCCN(CC)CC)nc32)cc1,.,?,/,3.16µM,/
COC(=O)c1c(C)nc2nonc2c1N,.,.,.,.,.
CCCn1c(N)c(C(=O)CSc2nnc(N)s2)c(=O)[nH]c1=O,.,/,/,/,.
CCCCOc1ccc(C(=O)Nc2cccc(C)n2)cc1,.,.,?,.,.
CSCCC(NC(=O)c1ccccc1Br)C(=O)NC(C)CCc1ccccc1 (stereo unspecified),.,.,.,.,.
CC1(C(=O)Nc2cccc(OC(F)(F)F)c2)Cc2c(-c3ccc4c(c3)OCO4)ccnc2O1 (stereo unspecified),.,.,/,.,-60.3
O=C(Nc1cccc(S(=O)(=O)N2CCCCC2)c1)c1ccc(OCC2CCCO2)cc1 (stereo unspecified),.,.,.[11.5 µM],.,-66
O=C(/C=C/c1cccc([N+](=O)[O-])c1)OCC(=O)N1CCN(C(=O)c2ccco2)CC1,.,.,/,.,.
Cc1cc(C)n(S(=O)(=O)c2ccccc2[N+](=O)[O-])n1,.,?,.,.,-60

# Screens (PubChem)
